Data: PubChem BioAssay AID651819 (National Center for Advancing Translational Sciences (NCATS), 2012)
About 1,100 (0.31%) of roughly 360,000 compounds were called active. No stated cut-off is given here; in the data, active means activity change below about -30%; inactive means the rest. The entries come from a sample that favours actives as a whole.

System: cytosolic chaperonin (CCT/TRiC complex)
Assay: High-Throughput Screening for Modulators of Cytosolic Chaperonin Activity
Conditions: purified chaperonin ATPase assay, HTRF ADP detection, 30 min; hits give low values
Procedure, shortened: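 First, chaperonin was dispensed at 40 nM or 20 nM final depending on batch activity. Next, compounds were pinned at 76 uM and ATP added at 10 uM. After 30 min at 37 °C, ADP detection reagents ran 30 min at ambient temperature.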
On the % scale 0 is the no-effect control and ±100 the full control effect.

Row | SMILES | activity change
1 | O=C(NNC(=O)c1cccc(S(=O)(=O)Nc2ccc(Cl)cc2)c1)c1ccc(=O)[nH]c1 | -0.309% (inactive)
2 | COc1ccccc1N1CCN(C(=O)CSc2ncnc3c2cnn3-c2ccc(C)c(C)c2)CC1 | -0.613% (inactive)
3 | COc1ccc(-n2nc3c(c2NC(=O)c2ccc(N4C(=O)CCC4=O)cc2)CSC3)cc1 | -0.865% (inactive)
4 | CCCCCCn1cc(C(=O)O)c(=O)c2cc(F)c(N3CCCCC3)cc21 | -2.93% (inactive)
5 | Cn1nc([N+](=O)[O-])nc1Sc1ccc(C(C)(C)C)cc1 | -4.31% (inactive)
6 | CC(=O)c1cc2c(cc1NC(=O)Cn1nc(-c3ccc(F)cc3)ccc1=O)OCO2 | -31.8% (active)
7 | COc1ccc2c(c1)C(=O)CC(c1ccccc1)O2 (centres undefined) | 0.324% (inactive)
8 | Cc1ccc(C2C(C#N)C(C#N)N3CCCN23)cc1 (centres undefined) | 0.118% (inactive)
9 | Cc1ccc2c(c1)N(C(=O)CCC(=O)NCc1cccnc1)CCO2 | -3.52% (inactive)
10 | CC(=O)c1c(C)[nH]c(C(=O)COc2ccc3c(C)cc(=O)oc3c2)c1C | -0.599% (inactive)
11 | Cc1ccccc1NC(=O)c1cc(S(=O)(=O)N2CCOCC2)cs1 | -3.83% (inactive)
12 | CCc1ccc(C(=O)N2CCN(S(=O)(=O)c3sc(C(=O)O)c(C)c3C(=O)O)CC2)cc1 | -1.96% (inactive)
13 | CC(CO)(CO)NC(=O)c1ccc(=O)[nH]n1 | 1.59% (inactive)
14 | Cc1ccc(-n2ncc3c2CC(C)(C)CC3NC(=O)Cc2c(C)noc2C)cc1 (centres undefined) | 1.55% (inactive)
15 | O=C(NCCCN1CCCCC1)C1CC(=O)N(CCc2ccccc2)C1 (centres undefined) | 0.88% (inactive)
16 | Cc1c(CN2CCC(CO)(CCOc3ccccc3)CC2)[nH]c2ccc(Cl)cc12 | -56% (active)
17 | CC(O)(c1cccc(F)c1)c1nc(-c2ccc3c(c2)OCO3)cs1 (centres undefined) | -0.833% (inactive)
18 | CN1CCN(CC#CCC2(O)c3ccccc3-c3ccccc32)CC1 | -0.316% (inactive)
19 | COC(=O)[C@@H](NC(=O)NCc1cccc(OC)c1)C(C)C | -2.29% (inactive)
20 | CN(C)S(=O)(=O)N1CCC(Oc2cccc(C(=O)NCCCC3CCCC3)c2)CC1 | -87.6% (active)
21 | Cc1ccccc1NC(=O)C(C)c1ccc(-c2ccccc2)c(F)c1 (centres undefined) | -2.15% (inactive)
22 | Cc1occc1C(=O)Nc1cccc(S(=O)(=O)N2CCOCC2)c1 | -3.31% (inactive)
23 | CC(C)N1C(=O)C2C(C(=O)NC3CCCCC3)C3C=CC2(O3)C1C(=O)NC1CCCC1 (centres undefined) | -2.56% (inactive)
24 | Nc1nc(NCC2CCCO2)nc(Nc2ccccc2F)c1[N+](=O)[O-] (centres undefined) | 0.16% (inactive)
25 | COc1ccc(NC(=O)CSc2nnnn2-c2cccc(OC)c2)cc1 | 1.8% (inactive)

Row | SMILES | activity change
26 | O=C(NCCCN1CCCCC1)c1ccc2c(c1)NC(=O)C(N1CCOCC1)S2 (centres undefined) | -0.706% (inactive)
27 | Cc1ccc2[nH]c(=O)c(CN(C)S(=O)(=O)c3cccc4nonc34)cc2c1 | -2.6% (inactive)
28 | OCC1(CCc2ccccc2)CCN(Cc2ccc3nsnc3c2)CC1 | -4.83% (inactive)
29 | Cc1ccc(CN2CC(C(=O)NNC(=O)Cn3ccc(C(F)(F)F)n3)CC2=O)cc1 (centres undefined) | -2.29% (inactive)
30 | CCc1c(C)nc(SCC(=O)NC2CCCC2)[nH]c1=O | -41.7% (active)
31 | COc1ccc2ccn(C)c2c1 | 1.51% (inactive)
32 | CN(c1ccccc1)S(=O)(=O)c1ccc(C(=O)NCc2cccnc2)cc1 | 0.104% (inactive)
33 | CCO[C@H]1OC(C(=O)N2CCN(Cc3ccccc3)CC2)=C[C@@H](c2cn(C(C)=O)c3ccccc23)[C@@H]1CCCO | 0.631% (inactive)
34 | Nc1ccc(OCC(O)C[n+]2ccc(CCS(=O)(=O)[O-])cc2)cc1 (centres undefined) | -32.1% (active)
35 | O=C1CS(=O)CN1c1ccc(Oc2ccccc2)cc1 (centres undefined) | -3.89% (inactive)
36 | O=C(CCN1C(=O)[C@@H]2Cc3ccccc3CN2C1=O)NCCc1ccccc1 | -0.128% (inactive)
37 | Cc1ccc2nc(SCC(=O)NC3CCCC3)[nH]c2c1 | -1.34% (inactive)
38 | CC1(C(=O)Nc2cccc3cccnc23)CCN1C(=O)CCC1CCCC1 (centres undefined) | 1.06% (inactive)
39 | Cc1nn(CC(=O)NC2CCCCC2)c(=O)c2cccn12 | 0.008% (inactive)
40 | COC(=O)c1ccc(-n2cnc3ccccc32)nc1 | -67.7% (active)
41 | COc1ccc(NC(=O)C(=O)NCC(=O)Nc2cccc(C(F)(F)F)c2)cc1 | -44.8% (active)
42 | CN(C)S(=O)(=O)c1cccc(-c2nn(-c3ccccc3)cc2/C=C2\SC(=S)N(CC(=O)O)C2=O)c1 | -61.8% (active)
43 | Cc1ccc(C)c(N2CCN(C(=O)CCCCCn3c(=S)[nH]c4ccc(N5CCOCC5)cc4c3=O)CC2)c1 | 1.65% (inactive)
44 | C=CCNc1nc(N)c([N+](=O)[O-])c(NC2CCCCC2)n1 | -43.9% (active)
45 | CC(C)(C)C(=O)NC1CC2CCCC(C1)N2C(=O)Nc1ccccc1F (centres undefined) | -5.23% (inactive)
46 | CCc1ccc(/C=N/NC(=O)c2ccc(OC3CCCC3)cc2)s1 | -13.3% (inactive)
47 | CC(=O)c1c(C)n(-c2ccc(N(C)C)cc2)c2ccc(OCC(N)=O)cc12 | 0.0827% (inactive)
48 | Cc1nc(SCC(=O)NC2CCCC2)[nH]c(=O)c1C | -0.123% (inactive)
49 | CN1CCN(c2cc3c(cc2F)c(=O)c(C(=O)O)cn3CCF)CC1 | -35.1% (active)
50 | COc1ccc(CCNS(=O)(=O)c2ccc(C(=O)NCc3ccco3)cc2)cc1OC | -2.3% (inactive)

Row | SMILES | activity change
51 | CC1CCN(c2ccc(S(=O)(=O)Nc3cc(C(=O)O)cc(C(=O)O)c3)cc2[N+](=O)[O-])CC1 | -0.243% (inactive)
52 | COc1ccc(N2C(=O)CCC(C(=O)N(C)C3CCCCC3)C2c2ccc(OC)c(OC)c2)cc1 (centres undefined) | -0.957% (inactive)
53 | CNC[C@H](CC1CCCCC1)NC[C@H](NCCC1CCCC1)[C@H](C)O | -0.857% (inactive)
54 | COC(=O)c1ccc(Nc2ncnc3sccc23)cc1 | -2.64% (inactive)
55 | Cc1cc(C(=O)NNC(=S)NC(C)c2ccccc2)cs1 (centres undefined) | -0.958% (inactive)
56 | COc1ccc(CC(=O)c2ccc(O)cc2O)cc1OC | -38.8% (active)
57 | O=C(CCc1nnc2ccc(NCc3ccco3)nn12)Nc1cc(F)ccc1F | -33.9% (active)
58 | COC(=O)CN(c1nc(C)c(Cl)c(OC)n1)S(=O)(=O)c1ccc(C)cc1 | 2.28% (inactive)
59 | O=C(NCCc1ccc(Cl)cc1)C1CC(=O)N(C2CCCCC2)C1 (centres undefined) | -0.359% (inactive)
60 | O=C(CCN1C(=O)[C@@H]2Cc3ccccc3CN2C1=O)NCc1ccccc1 | -37.1% (active)
61 | Cc1cccc2c1cnn2C(=O)CCC(=O)NC1CCCCC1 | 0.998% (inactive)
62 | Cc1cccc(N)c1SC1CCCCC1O (centres undefined) | -39.7% (active)
63 | Cc1ccc2nc(-c3ccncc3)cc(C(=O)Nc3ccc(OC(F)F)cc3)c2c1 | -2.42% (inactive)
64 | Cc1ccccc1CN1CCN(CC(=O)NCc2ccccn2)C1=O | 0.386% (inactive)
65 | Cc1c(CC(=O)NCC(=O)NCC(=O)O)c(=O)oc2cc3oc4c(c3cc12)CCCC4 | -2.16% (inactive)
66 | O=C(Nc1ccc(Cl)cc1)/C(=C1\CCCN1)[N+](=O)[O-] | 0.411% (inactive)
67 | Cc1ccc(-c2c(C)n([O-])c3c([n+]2=O)CCC3)cc1 | -0.716% (inactive)
68 | Cc1c(C(=O)Nc2cccc(S(=O)(=O)N3CCOCC3)c2)oc2ccccc12 | -1.92% (inactive)
69 | O=C(Nc1ccccc1-c1nnn(CC(=O)N2CCCc3ccccc32)n1)c1cccc(Cl)c1 | -0.628% (inactive)
70 | CCOc1ccccc1NC(=O)CCc1nnc2ccc(NCc3ccco3)nn12 | 1.37% (inactive)
71 | CCOC(=O)c1c(CN2CCOCC2)n(-c2ccccc2)c2ccc(O)cc12 | -1.1% (inactive)
72 | O=C1CC(c2ccccc2)C(=O)N2C(=O)CC(c3ccccc3)C(=O)N12 (centres undefined) | -3.94% (inactive)
73 | O=C1/C(=C\c2cccnc2)CN(Cc2ccccc2)C/C1=C\c1cccnc1 | -1.65% (inactive)
74 | CCOC(=O)CSc1ccccn1 | -41% (active)
75 | C/C(CC(=O)Nc1cccc(C(F)(F)F)c1)=N\NC(=O)C(=O)NCC(C)C | -0.0398% (inactive)

Row | SMILES | activity change
76 | O=C(NCCCN1CCCCCC1)C1CC(=O)N(C2CCCC2)C1 (centres undefined) | -44.9% (active)
77 | CC(C)(C)OC(=O)CNC(=O)c1[nH]cnc1C(=O)N[C@@H](CCCCN)C(=O)OC(C)(C)C | 0.783% (inactive)
78 | COC(=O)c1ccc(S(=O)(=O)c2ccc(C(=O)OC)s2)s1 | 1.17% (inactive)
79 | O=C(NCCCNC(=O)NC1CCCCC1)NC1CCCCC1 | -1.85% (inactive)
80 | CC1=C(C(=O)OC(C)(C)C)C(c2ccc(Br)cc2)NC(=O)N1CCCC(=O)O (centres undefined) | -0.201% (inactive)
81 | COc1cccc(-c2nn(-c3ccccc3)cc2/C=C(\C#N)C(=O)NCCCn2ccnc2)c1 | -0.966% (inactive)
82 | COc1ccc(NC(=O)C2CCC(CNS(=O)(=O)c3csc(C(N)=O)c3)CC2)cc1OC (centres undefined) | -80.6% (active)
83 | COc1cccc(CNS(=O)(=O)c2csc(C(N)=O)c2)c1 | 0.982% (inactive)
84 | COc1ccc(NC(=O)CC(NC(C)c2ccccc2)C(=O)O)cc1 (centres undefined) | -0.408% (inactive)
85 | CC(C)CNC(=O)COC(=O)c1ccccc1OCC(=O)Nc1ccc(Br)cc1 | 0.0186% (inactive)
86 | CCOCCCN1C(=O)C2C(C(=O)Nc3ccc(OCC)cc3)C3C=CC2(O3)C1C(=O)NC1CCCCC1 (centres undefined) | -2.83% (inactive)
87 | O=C(CCn1nnc2ccccc21)OCC(=O)c1ccc([N+](=O)[O-])cc1 | 1.01% (inactive)
88 | O=C(OCCN1CCOCC1)C1(c2ccccc2)CCCCC1 | 0.343% (inactive)
89 | C[C@H]1Cn2cnc(C(=O)N[C@H](C)c3ccccc3)c2C(=O)N1 | -0.974% (inactive)
90 | CC(=O)Nc1ccc(S(=O)(=O)NCC2CCC(C(=O)NCCc3ccccc3)CC2)cc1 (centres undefined) | -1.57% (inactive)
91 | COc1cccc(CC2(CO)CCN(Cc3cnc(-c4cccc(C)c4)nc3)CC2)c1 | -1.28% (inactive)
92 | CC(C)N(C(=O)Cn1c(SCC(=O)N2CCN(c3ccccc3)CC2)nc2ccccc21)C(C)C | -3.64% (inactive)
93 | CCOc1c2ccc(C(=O)NC3CCCc4ccccc43)cc2nn1CC (centres undefined) | -6.07% (inactive)
94 | CC(C)(C)CN1C(=O)C(=O)NC[C@H]1Cc1cccc2ccccc12 | -2.37% (inactive)
95 | CCN(CC)CCN1C(=O)C2C(C(=O)Nc3ccc(Br)cc3)C3C=CC2(O3)C1C(=O)NC1CCCCC1 (centres undefined) | -40.8% (active)
96 | CC(=O)Cn1ncc(N2CCOCC2)c(Br)c1=O | -7.2% (inactive)
97 | COc1ccc(C(CC(=O)Nc2ccc(C)cc2)NC(=O)C(F)(F)F)cc1 (centres undefined) | 0.31% (inactive)
98 | Cc1ccc(-c2nn(-c3ccccc3)cc2/C=C/C(=O)Nc2cccc(S(N)(=O)=O)c2)cc1 | 0.245% (inactive)
99 | Cc1onc(-c2c(Cl)cccc2Cl)c1C(=O)c1c[nH]c(C(=O)NC2CC2)c1 | 0.407% (inactive)
